According to PubChem BioAssay (NCATS):
Results filed as inconclusive are left out. Entries that show only a call come without a potency. The source made the active and inactive calls. Calls follow the shape of the dose curve; as a rule, active = well fitted inhibition curve with a large enough effect; inconclusive = small, poorly fitted or top-dose-only effect; inactive = no such curve, though single readings can be large or run the other way.

experiment: BET inhibitor-based combinations targeting novel dependencies in MECOM-rearranged (r) AML: UCSD-AML1 cell line (AID 2202235); settings: UCSD-AML1 AML cells viability, CellTiter-Glo, 48 h; series mostly up to 46 µM; also: nearly all actives have a fitted effect of over 40% in size
Description: Ecotropic viral insertion site 1 (EVI1) is located on chromosome 3q26.2 as part of the MECOM (MDS and EVI1 complex) locus. Under normal hematopoiesis, EVI1 is a regulator of hematopoietic stem cell maintenance and self-renewal and EVI1 levels decrease as the cells differentiate. In approximately 5-10% of de novo acute myeloid leukemia (AML) EVI1 is aberrantly expressed, including Chromosomal inv(3)(q21;q26.2) or t(3;3)(q21;q26.2) alterations (MECOM-r) that account for about 50% of AML with EVI1 overexpression 31. AMLs with high levels of EVI1 have a poor prognosis and an overall survival time averaging between 10-14 months. EVI1 overexpression confers resistance in leukemia cells, highlighting the need to develop new targeted therapies for EVI1 overexpressing AMLs. Here, we performed an unbiased chemical drug screening by evaluating the single agent activity of a collection of 2,480 oncology-focused, approved and investigational drugs (NCATS Mechanism Interrogation Plates, MIPE v5.0) against a panel of seven AML cell lines. These included four MECOM-r cell-lines (AML-191, AML-194, UCSD-AML1 and HNT-34) and three non-MECOM-r AMLs (MV4-11, OCI-AML3 and SET-2). Exploiting the mechanistic redundancy built in the library, we identified target-level sensitivities in MECOM-r AML cells and relative activity as compared to other AML subtypes.
A collection of 2480 mechanistically annotated dugs (MIPE v5.0) was used to screen four 3q26.2 rearranged AML cell lines and three non-3q26.2 rearranged AML cell lines. This library purposely exploits redundancy by including multiple inhibitors of key onco-targets, while simultaneously encompassing mechanistic diversity, targeting more than 800 distinct mechanisms of action. Briefly, cells were seeded in 5 uL of growth media using a Multidrop Combi dispenser into 1536 well white polystyrene tissue culture treated plates (Corning) at a density of 500cells/well. For each cell-line, for each of the 2480 drugs in MIPE v5.0 library, an 11-point dose curve was generated via a 1536 pin-tool. Plates were incubated for 48 hr at standard incubator conditions, covered by a stainless steel gasketed lid to prevent evaporation. Cell viability was determined by luminescence based, Cell Titer Glo assay (Promega). In detail, 3 uL of Cell Titer Glo were added to each well and plates were incubated at room temperature for 15 min with a stainless-steel lid in place. Luminescence readings were taken using a Viewlux (PerkinElmer) with a 2 s exposure time per plate. Compound dose-response curves were normalized to DMSO and empty well controls on each plate. Quantitative drug activity data from dose-response curves was determined utilizing area Under the Curve (AUC) and Z-transformed AUC (Z-AUC, a mean-centering transformation applied to each individual cell-line screened).
Potency is read from the fitted curve at half-maximal effect.

SMILES | Potency
CC(C)c1cccc(C(C)C)c1O | inactive
C[C@@H]1CN(Cc2ccc(F)cc2)CCN1C(=O)COc1ccc(Cl)cc1NC(N)=O | inactive
Cc1sc2c(c1C)C(c1ccc(Cl)cc1)=N[C@@H](CC(=O)OC(C)(C)C)c1nnc(C)n1-2 | 742 nM (active)
CC1(C)CC[C@]2(NC(=O)C(C)(F)F)CC[C@]3(C)[C@H](C(=O)C=C4[C@@]5(C)C=C(C#N)C(=O)C(C)(C)[C@@H]5CC[C@]43C)[C@@H]2C1 | 1320 nM (active)
CCCC[N+]1(C)[C@H]2CC(OC(=O)[C@H](CO)c3ccccc3)C[C@H]1[C@H]1O[C@H]12 (stereo not given in full) | inactive
C/C(O)=C(\C#N)C(=O)Nc1cc(Br)ccc1Br | inactive
O=C(O)CCCc1ccc(N(CCCl)CCCl)cc1 | 2950 nM (active)
CN(C)CCN(C)CCc1ccc(Cl)c(Cl)c1 | inactive
CCC1(c2ccc(N)cc2)CCC(=O)NC1=O (stereo not given) | inactive
O=C(CBr)N1CC([N+](=O)[O-])([N+](=O)[O-])C1 | inactive
O=P1(NCCCl)OCCCN1CCCl (stereo not given) | inactive
C[C@]12CCC(=O)C(O)=C1CC[C@@H]1[C@@H]2CC[C@]2(C)C(=O)CC[C@@H]12 | inactive
CCc1c(C(=O)C(N)=O)c2c(OCC(=O)O)cccc2n1Cc1ccccc1 | inactive
CC(=O)N1N=C(c2ccc(N)cc2)c2cc3c(cc2C[C@H]1C)OCO3 | inactive
C#C[C@]1(O)C=C[C@H]2[C@@H]3CCC4=CC(=O)CC[C@@H]4[C@H]3CC[C@@]21CC | inactive
C[C@]12CC[C@@H]3c4ccc(OC(=O)N(CCCl)CCCl)cc4CC[C@H]3[C@@H]1CC[C@@H]2OP(=O)(O)O | inactive
CN(C)[C@@H]1C(=O)C(C(N)=O)=C(O)[C@@]2(O)C(=O)C3=C(O)c4c(O)cccc4[C@@](C)(O)[C@H]3[C@H](O)[C@@H]12 | inactive
CC[C@@H](C(N)=O)N1CCCC1=O | inactive
C/C=C(\C)C(=O)N[C@@H](c1ccccc1)[C@@H](O)C(=O)O[C@H]1C[C@@]2(O)[C@@H](OC(=O)c3ccccc3)[C@@H]3[C@]4(OC(C)=O)CO[C@@H]4C[C@H](O)[C@@]3(C)C(=O)[C@H](OC(C)=O)C(=C1C)C2(C)C | 16.6 nM (active)
O=c1cccc2n1CC1CNC[C@H]2C1 | inactive

SMILES | Potency
Cc1sc2c(c1C)C(c1ccc(Cl)cc1)=NC(CC(=O)Nc1ccc(O)cc1)c1nnc(C)n1-2 (stereo not given) | 742 nM (active)
CCN(CC)C(=O)c1ccc(C2=CC3(CCNCC3)Oc3cccc(O)c32)cc1 | inactive
COC(=O)[C@@]12OC[C@]34[C@H]([C@@H](O)[C@@H]1O)[C@@]1(C)CC(=O)C(O)=C(C)[C@@H]1C[C@H]3OC(=O)[C@H](OC(=O)/C=C(\C)C(C)C)[C@@H]24 | 3.3 nM (active)
Fc1ccc(C(OCCN2CCN(CCCc3ccccc3)CC2)c2ccc(F)cc2)cc1 | 26300 nM (active)
COc1cc(C)[nH]c(=O)c1CNC(=O)c1c(C)n([C@H](C)C2CCN(CC(F)(F)F)CC2)c2ccccc12 | inactive
Cc1cc(SCc2sc(-c3ccc(C(F)(F)F)c(F)c3)nc2C)ccc1OCC(=O)O | inactive
CC(C)CC(N(C)C)C1(c2ccc(Cl)cc2)CCC1 (stereo not given) | inactive
CC[C@@]1(O)C(=O)OCc2c1cc1n(c2=O)Cc2cc3ccccc3nc2-1 | 10.5 nM (active)
COc1ccc(C(=O)c2c(C)n(CCN3CCOCC3)c3cc(I)ccc23)cc1 | inactive
CN1C(=O)[C@@H](NC(=O)[C@H](CCC(F)(F)F)[C@H](CCC(F)(F)F)C(N)=O)N=C(c2ccccc2)c2ccccc21 | inactive
Clc1ccccc1C(c1ccccc1)(c1ccccc1)n1cccn1 | inactive
CN1[C@H]2CC(O)C[C@H]1[C@H]1O[C@H]12 (stereo not given in full) | inactive
CC(C)[C@]12O[C@H]1[C@@H]1O[C@]13[C@]1(O[C@H]1C[C@H]1C4=C(CC[C@@]13C)C(=O)OC4)[C@@H]2O | 41.7 nM (active)
c1ccc2c(CN3CCNCC3)cccc2c1 | inactive
NCC1(CC(=O)O)CCCCC1 | inactive
CN[C@@H]1C[C@H]2O[C@@](C)([C@@H]1OC)n1c3ccccc3c3c4c(c5c6ccccc6n2c5c31)C(=O)NC4 | 66.1 nM (active)
O=C(Oc1ccc([N+](=O)[O-])cc1)N1CCN(Cc2cccc(Oc3ccccc3)c2)CC1 | inactive
COc1cc([C@@H]2c3cc4c(cc3[C@@H](O)C3COC(=O)C32)OCO4)cc(OC)c1O (stereo not given in full) | 332 nM (active)
CN1C(=O)COc2c(C(=O)NC3CN4CCC3CC4)cc(Cl)cc21 (stereo not given) | inactive
CC(C)(O)/C=C\C(=O)[C@](C)(O)[C@H]1[C@H](O)C[C@]2(C)[C@@H]3CC=C4[C@@H](C=C(O)C(=O)C4(C)C)[C@]3(C)C(=O)C[C@@]12C | 148 nM (active)
